DT40 TDP1 no CPT – qHTS for Inhibitors of human tyrosyl-DNA phosphodiesterase 1 (TDP1): qHTS in cells in absence of CPT; DT40 Tdp1-/- hTDP1 cells, no CPT, ATP luminescence, 48 h; Potency, µM (top dose mostly 46.2 µM), without a hit: at the highest dose activity change, negative = growth inhibition, most hits filed as inhibitors; hit rate 15% among 420,000; note: potency is the fitted concentration of half-maximal effect; % is set by controls: 0 for no effect and ±100 for the full control effect; nearly all actives have a fitted effect of over 55% in size
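Chicken DT40 Tdp1-/- cells stably complemented with human TDP1 were seeded at 400 cells/well with DMSO in place of 20 nM camptothecin. After compound pinning, cells grew at least 48 hr at 37 °C; viability read by CellTiter-Glo luminescence.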
MCF10A rerep – A quantitative high throughput screen for small molecules that induce DNA re-replication in MCF 10a normal breast cells; hit rate 2.9% among 350,000; Potency, µM (top dose mostly 46.1 µM), inactives show at the highest dose activity, positive = re-replication, hits mostly activators; MCF 10A DNA re-replication, Hoechst nuclear intensity, 48 h; AID 624296, 2012; note: potency is the fitted concentration of half-maximal effect; % of control where 0% means no effect; nearly all actives have a fitted effect of over 50% in size
DT40 TDP1 CPT – qHTS for Inhibitors of human tyrosyl-DNA phosphodiesterase 1 (TDP1): qHTS in cells in presence of CPT; chicken DT40 Tdp1-/-;hTDP1 cells + 20 nM CPT, ATP luminescence, 48 h; Potency, µM (top dose mostly 46.2 µM), inactives show top-dose activity change, negative = growth inhibition, usual class: inhibitors; hit rate 12% among 420,000; note: potency is the fitted concentration of half-maximal effect; % is set by controls: 0 for no effect and ±100 for the full control effect; nearly all actives have a fitted effect of over 55% in size
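Cell growth measured by CellTiter-Glo luminescence after a minimum 48 h, 37 C compound exposure with 20 nM CPT in Tdp1-knockout DT40 cells stably expressing hTDP1, seeded 400/well; qHTS titration format.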
IL1B secr inh – qHTS for Inhibitors of Inflammasome Signaling: IL-1-beta AlphaLISA Primary Screen | THP-1 LPS/ATP IL-1B secretion, AlphaLISA, 16 h; active compounds read low | activity change, % at 57.5 µM | hit rate 4.7% among 360,000; in the data active = activity change below about -50%; inconclusive = mostly about -30% to -49%; note: % is set by controls: 0 for no effect and ±100 for the full control effect
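THP-1 cells pretreated 1 hr with compounds (up to 57.5 uM final), then stimulated with LPS (250 ng/mL final) plus ATP (1.25 mM final); secreted IL-1B measured by AlphaLISA after 16 hr, decreased signal indicating inhibition.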
BCR signal inh – qHTS Assay to Find Inhibitors of Chronic Active B-Cell Receptor Signaling; ABC-DLBCL IkBa-CBG/CBR reporter, luminescence ratio, 4 h; AID 493014, 2011; Potency, µM (titrated, usually from 46.1 µM), inactives show top-dose activity change, negative = inhibition, actives largely listed as inhibitors; hit rate 0.05% among 340,000; active = well fitted inhibition curve with a large enough effect in the signal ratio, with a control signal flat, not every such curve was filed as active; inconclusive = small, poorly fitted or top-dose-only effect, or effect the other way, or a change in a side signal; the % refers to the signal ratio;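 note: potency is the fitted concentration of half-maximal effect; plate controls were basal doxycycline-induced cells for no effect and cells given 10 µM MG132 for full effect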
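Cell line TMD8 (human ABC DLBCL), stably expressing tet-inducible CBG68-IkBa fusion and CBR; IMDM/0.5% FBS; cpd up to 46 uM; dox induction, 4 h, 37C/5% CO2; dual luminescence; green/red ratio; MG132 control.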
SW480 rereplic – A quantitative high throughput screen for small molecules that induce DNA re-replication in SW480 colon adenocarcinoma cells; SW480 DNA re-replication, Hoechst DNA content imaging, 48 h; Potency, µM (titrated, usually from 46.1 µM), inactives show at the highest dose re-replication activation, usual class: activators; hit rate 1.8% among 340,000; note: potency is the fitted concentration of half-maximal effect; % of control where 0% means no effect; nearly all actives have a fitted effect of over 55% in size
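Quantitative HTS format with DMSO vehicle controls; 48 hr drug incubation at 37 C, then 40 min Hoechst staining and scanning imager measurement at 405 nm excitation.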
* = called active by the depositor; ! = a repeat was not active; [ ] = another dose, or the depositor's remark. Shown are actives, neighbours in structure and some others; about 19% of the full set was active somewhere. Unless noted, calls come from the whole dose curve; as a rule, active = well fitted curve in the direction sought with a large enough effect; inconclusive = small, poorly fitted or top-dose-only effect, or another doubt; inactive = no such curve, though single readings can be large; an effect the other way counts as inactive or inconclusive.

For Clc1ccccc1CNC1CN2CCC1CC2 (configuration not stated) the results were DT40 TDP1 no CPT -8%, MCF10A rerep 7%, DT40 TDP1 CPT inconclusive, IL1B secr inh -3, BCR signal inh -3% and SW480 rereplic -2%.
`CC(=O)OC1CC[C@@]2(C)C(=CC(=O)C3C4CCC(OC(C)=O)[C@@]4(C)CCC32)C1` (some centres not stated) gave DT40 TDP1 no CPT inconclusive, MCF10A rerep 1%, DT40 TDP1 CPT -13%, IL1B secr inh 6 and SW480 rereplic -23%.
CC(C)=CCC/C(C)=C/CNC(=O)C[C@H]1C[C@H](C(=O)N(C(C)C)C(C)C)[C@@]2(C)c3[nH]c4ccc(Cl)cc4c3CCN2C1=O was read as DT40 TDP1 no CPT inconclusive, MCF10A rerep -3%, DT40 TDP1 CPT inconclusive, IL1B secr inh 38, BCR signal inh 2% and SW480 rereplic 19%.
Cc1cccc(OP(=O)(Nc2ccc(F)cc2)Oc2cccc(C)c2)c1 was read as DT40 TDP1 no CPT inconclusive, MCF10A rerep inconclusive, DT40 TDP1 CPT -28%, IL1B secr inh -72*, BCR signal inh inconclusive and SW480 rereplic inconclusive.
Cc1cc(C)cc(NC(=O)CSc2oc(-c3cccs3)nc2S(=O)(=O)c2ccc(Br)cc2)c1 was read as DT40 TDP1 no CPT 6.5µM* and DT40 TDP1 CPT 5.8µM*.
`O=C(O)c1cc(Oc2ccc(C(F)(F)F)cc2Cl)ccc1[N+](=O)[O-]` gave DT40 TDP1 no CPT 8%, MCF10A rerep -1%, DT40 TDP1 CPT 0%, IL1B secr inh 5 and SW480 rereplic -57%.
For COC(=O)C1=C(c2cc3ccccc3s2)C[C@@H]2CC[C@H]1N2C(=O)NCc1ccc(F)cc1 the results were MCF10A rerep inconclusive, DT40 TDP1 CPT inconclusive, IL1B secr inh inconclusive and SW480 rereplic -2%.
For C[C@H]1O[C@@H](O[C@H]2[C@@H](O)C[C@H](O[C@H]3[C@@H](O)C[C@H](O[C@H]4CC[C@]5(C)C6CC[C@]7(C)[C@@H](C8=CC(=O)OC8)CC[C@]7(O)C6CC[C@@H]5C4)O[C@@H]3C)O[C@@H]2C)C[C@H](O)[C@@H]1O (some centres not stated) the results were DT40 TDP1 no CPT 0.38µM* and DT40 TDP1 CPT 0.34µM*.
Screening Cc1cccc(OP(=O)(NCc2ccccc2)Oc2cccc(C)c2)c1 returned DT40 TDP1 no CPT 26µM*, MCF10A rerep inconclusive, DT40 TDP1 CPT inconclusive, IL1B secr inh -27, BCR signal inh 4% and SW480 rereplic inconclusive.
CN1CSC(=S)N(C)C1 was read as DT40 TDP1 no CPT 4.6µM*, MCF10A rerep 0%, DT40 TDP1 CPT 6.5µM*, IL1B secr inh -95* and SW480 rereplic inconclusive.
For O=[N+]([O-])c1cc(I)c(O)c(I)c1 the results were DT40 TDP1 no CPT inconclusive, MCF10A rerep inconclusive, DT40 TDP1 CPT 8% and SW480 rereplic -7%.
Cc1nn(Cc2ccccc2)c(Cl)c1C(=O)NC1CCCc2ccccc21 (configuration not stated) was read as DT40 TDP1 no CPT 21µM*, MCF10A rerep inconclusive, DT40 TDP1 CPT inconclusive, IL1B secr inh 3, BCR signal inh -8% and SW480 rereplic 2%.
`CN(C)c1ccc(/C=C/C=C2/C(=O)NC(=O)N(c3ccccc3)C2=O)cc1` gave DT40 TDP1 no CPT 4.1µM*, MCF10A rerep inconclusive, DT40 TDP1 CPT 2.9µM*, IL1B secr inh -107*, BCR signal inh 16% and SW480 rereplic inconclusive.
O=C(Nc1ccccc1)N1CC[C@@]2(CCCN(C(=O)Oc3ccccc3)C2)C1 was read as DT40 TDP1 no CPT -11% and DT40 TDP1 CPT 5%.
For Cn1cc(/C=C2\C(=O)NC(=O)N(c3ccccc3)C2=O)c2ccccc21 the results were DT40 TDP1 no CPT -11%, MCF10A rerep 29%, DT40 TDP1 CPT -28%, IL1B secr inh 50, BCR signal inh inconclusive and SW480 rereplic 5%.
N=Cc1c(O)n(-c2ccc(C34CC5CC(CC(C5)C3)C4)cc2)c(=O)[nH]c1=O was read as DT40 TDP1 no CPT 5%, MCF10A rerep 5%, DT40 TDP1 CPT 14%, IL1B secr inh 5, BCR signal inh 3% and SW480 rereplic 3.3µM*.
Screening CC(=NCCC1=CCCCC1)c1c(O)[nH]c(=O)[nH]c1=O returned DT40 TDP1 no CPT -22%, MCF10A rerep -1%, DT40 TDP1 CPT -14%, IL1B secr inh -9, BCR signal inh -2% and SW480 rereplic -9%.
Screening CC(=O)O[C@H]1C[C@@H]2OC3C=C(C)CCC3(C)[C@@]1(C)[C@@]21CO1 (some centres not stated) returned DT40 TDP1 no CPT 1µM*, MCF10A rerep 1µM*, DT40 TDP1 CPT 0.58µM*, IL1B secr inh -100* and SW480 rereplic 9.2µM*.
`CN(C)S(=O)(=O)c1ccc(C(=O)NNc2nc(-c3ccccc3)c3cc(Br)ccc3n2)cc1` gave DT40 TDP1 no CPT inconclusive, MCF10A rerep 4%, DT40 TDP1 CPT inconclusive, IL1B secr inh -60*, BCR signal inh 3% and SW480 rereplic 14%.
`COc1ccc(Cl)cc1NC(=O)CN1C(=O)CN=C(c2ccccc2)c2cc(Cl)ccc21` gave DT40 TDP1 no CPT 15µM* and DT40 TDP1 CPT inconclusive.
CC(CC(C#N)(c1ccccc1)c1ccccc1)N1CCOCC1 (configuration not stated) was read as DT40 TDP1 no CPT inconclusive, MCF10A rerep -19%, DT40 TDP1 CPT 23µM*, IL1B secr inh inconclusive and SW480 rereplic 5%.
Screening CC(C)NCC(O)c1ccc(N)c(C#N)c1 (configuration not stated) returned DT40 TDP1 no CPT -1%[92.5 µM], MCF10A rerep 6%, DT40 TDP1 CPT -9%[92.5 µM] and SW480 rereplic -5%.
Screening Cc1cccc(OP(=O)(Nc2cccnc2)Oc2cccc(C)c2)c1 returned DT40 TDP1 no CPT inconclusive, MCF10A rerep 3%, DT40 TDP1 CPT inconclusive, IL1B secr inh -23, BCR signal inh inconclusive and SW480 rereplic -5%.
Screening CC1(C)C[C@H]2C=C(C=O)[C@]3(C=O)C[C@]3(C)[C@H]2C1 returned DT40 TDP1 no CPT 0.82µM*, MCF10A rerep 2.1µM*, DT40 TDP1 CPT 0.92µM*, IL1B secr inh -108*, BCR signal inh inconclusive and SW480 rereplic 9.2µM*.
NC(=O)OCCCc1ccccc1 was read as DT40 TDP1 no CPT 21µM*!, MCF10A rerep inconclusive, DT40 TDP1 CPT 5.3µM*!, IL1B secr inh -7 and SW480 rereplic -1%.
Screening NNc1n[nH]c(=S)n1N returned DT40 TDP1 no CPT inconclusive, MCF10A rerep 0%, DT40 TDP1 CPT inconclusive, IL1B secr inh 20, BCR signal inh -1% and SW480 rereplic 0%.
